In PubChem BioAssay (EPA / NIEHS):
Several values for one entry are separate records, joined by “and”; a condition that tells them apart may be missing. Equal entries are not always repeated. Results filed as inconclusive are left out. Some structures have more than one record in an assay (separate samples or runs), and their calls can disagree. Activity calls are given as the source filed them. The calls were made as follows, unless noted: active = hit-call score of the fitted dose curve at least 0.9, where 1 is the maximum; inconclusive = response in the unintended direction; inactive = score below 0.9.

Legend:
[1] = target: human Peripheral-type Benzodiazepine Receptor (PBR), TSPO (gene 706) (UniProt P30536); test: NVS_MP_hPBR: NovaScreen (NVS) Membrane Protein Assay for human Peripheral-type Benzodiazepine Receptor (PBR) (AID 2283331);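 also: hits reduce radioligand binding relative to DMSO baseline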
In short: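 Cell-free binding to human colonic membrane preparations measured by filter-based scintillation counting after 1 h. Compounds first run at 25 uM in duplicate, then concentration series for actives; signal loss against DMSO baseline.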

[2] = target: Glutamate receptor ionotropic, kainate 1 (Rattus norvegicus) (UniProt P22756); test: NVS_IC_rKAR: NovaScreen (NVS) Ion Channel Assay for rat Kainic Acid Receptors (KAR) (AID 2283334; active = hit-call score of the fitted dose curve at least 0.9, where 1 is the maximum; inactive = score below 0.9)
In short: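 Rat forebrain membrane preparation incubated 1 h with radioligand and test chemical; bound signal read by filtration and scintillation. Single-concentration screen at 25 uM, then concentration series to 50 uM maximum.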

[3] = target: rat Peripheral-type Benzodiazepine Receptor (PBR), Tspo (gene 24230) (UniProt P16257); test: NVS_MP_rPBR: NovaScreen (NVS) Membrane Protein Assay for rat Peripheral-type Benzodiazepine Receptor (PBR) (AID 2283335)
In short: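 Single-concentration duplicate screening at 25 uM preceded concentration-series retesting of actives. Binding of a specific radioligand to rat kidney membrane PBR was read by filtration radiodetection after 1 h, with plate-wise positive and negative controls.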

[4] = target: bovine Estrogen Receptor (ER), ESR1 (gene 407238) (UniProt P49884); test: NVS_NR_bER: NovaScreen (NVS) Nuclear Receptor Binding Assay for bovine Estrogen Receptor (ER) (AID 2283345);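 also: actives lower the bound radioligand count which means they displace the ER ligand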
In short: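 Cell-free radioligand binding with bovine uterine membrane extracts, read 18 hours after dosing by scintillation counting. Loss of signal versus DMSO baseline indicates displacement. Primary screen run in duplicate at 25 uM, actives followed in concentration series.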

[5] = target: Estrogen receptor (Homo sapiens) (UniProt P03372); test: OT_ER_ERaERa_1440: Odyssey Thera (OT) 24-hour HEK293T Protein-Complementation Assay for Estrogen Receptor-alpha/-alpha Homodimer (AID 2283349);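 also: hits raise fluorescence above DMSO for agonists and antagonists alike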
In short: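 HEK293T, stable ERα LBD (aa 310-547) homodimer PCA; 24 h compound exposure; mean fluorescence intensity (nuclear for agonists, nuclear plus cytoplasmic for antagonists) vs vehicle; positive fitting direction, DMSO baseline.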

[6] = target: Estrogen receptor (Homo sapiens) (UniProt P03372); test: OT_ER_ERaERa_0480: Odyssey Thera (OT) 8-hour HEK293T Protein-Complementation Assay for Estrogen Receptor-alpha/-alpha Homodimer (AID 2283351);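 also: rise in fluorescence from reassembled reporter fragments on ERα LBD homodimer in nucleus or whole cell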
In short: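 Read-out: fluorescence intensity rise relative to DMSO, nuclear for agonists, nuclear plus cytoplasmic for antagonists. Construct is the ERα LBD (aa 310-547) homodimer fragment-complementation pair, stably expressed in HEK293T; exposure 8 h.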

[7] = target: Androgen Receptor/SRC-1 Co-activator, AR (gene 367) (UniProt P10275); test: OT_AR_ARSRC1_0960: Odyssey Thera (OT) 16-hour HEK293T Protein-Complementation Assay for Androgen Receptor/SRC-1 Co-activator (AID 2283353);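 also: actives raise the signal above DMSO so potency reflects increased AR and SRC-1 complex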
In short: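 Readout: 488 nm nuclear-to-cytoplasmic fluorescence ratio from imaging of at least 400 cells per image, 16 h post-dose. Reporter is Venus YFP complementation between AR and SRC-1 fusions, stably expressed in HEK293T; activity scored upward relative to DMSO.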

[8] = target: Androgen Receptor/SRC-1 Co-activator, AR (gene 367) (UniProt P10275); test: OT_AR_ARSRC1_0480: Odyssey Thera (OT) 8-hour HEK293T Protein-Complementation Assay for Androgen Receptor/SRC-1 Co-activator (AID 2283354);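 also: hits raise the complementation signal above DMSO so AC50 marks enhancers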
In short: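 Reconstituted split-Venus YFP signal from AR–SRC-1 interaction, read by imaging 8 h post-dose in stable HEK293T lines. The 488 nm nucleus-to-cytoplasm ratio (≥400 cells/image) was fitted upward against DMSO.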

[9] = NVS_IC_rCaBTZCHL: NovaScreen (NVS) Ion Channel Assay for Calcium Channel, Type L, Benzothiazepine Site (CaBTZCHL) (AID 2283337)
In short: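 Rat cortical membrane preparation, cell-free. Radioligand displaced by test chemical; 1.5 h incubation; filtration, scintillation count. DMSO = negative control/baseline. Primary: duplicate, 25 uM; secondary: concentration series.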

[10] = target: human Constitutive Androstane Receptor (CAR), NR1I3 (gene 9970) (UniProt Q14994); test: NVS_NR_hCAR_Antagonist: NovaScreen (NVS) Nuclear Receptor Binding Assay for human Constitutive Androstane Receptor Antagonism (CAR) (AID 2283344)
In short: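 Single 25 uM duplicate primary screen, with concentration-series follow-up on actives. Cell-free binding format run in antagonist mode, TR-FRET signal taken 1 h post-dose; activity is signal loss relative to DMSO.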

[11] = target: rat Glycine Receptor, Strychnine-sensitive (GlyRStrySens), Glra1 (gene 25674) (UniProt P07727); test: NVS_LGIC_rGlyRStrySens: NovaScreen (NVS) Ligand-Gated Ion Channel Assay for rat Glycine Receptor, Strychnine-sensitive (GlyRStrySens) (AID 2283341)
In short: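 Radioligand displacement on rat spinal cord membranes, 1 hr, filter scintillation read-out. Single-concentration duplicate screen at 25 uM; chemicals meeting threshold (e.g., 30% inhibition) rerun in concentration-response up to 50 uM. Loss of binding fitted versus DMSO.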

[12] = system: guinea pig Histamine Receptor (H2), gene 100729734; test: NVS_GPCR_gH2: NovaScreen (NVS) G Protein-Coupled Receptor Assay for guinea pig Histamine Receptor (H2) (AID 2283342)
In short: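 Guinea pig striatal membrane preparation with specific radioligand; bound counts measured by filtration and scintillation 1 h post-dosing, DMSO as baseline. Chemicals passing a 25 uM duplicate screen were titrated to a 50 uM maximum.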

[13] = target: Bile acid receptor (Homo sapiens) (UniProt Q96RI1); test: NVS_NR_hFXR_Antagonist: NovaScreen (NVS) Nuclear Receptor Binding Assay for human Farnesoid X Receptor Antagonism (FXR) (AID 2283350)
In short: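 Antagonist-format time-resolved FRET binding assay with extracted human receptor protein, read 1 hour after compound addition. Compounds first screened at 25 uM in duplicate, then actives tested in concentration series, with loss of signal relative to DMSO.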

[14] = system: NCBI gene 100848466; test: NVS_NR_bPR: NovaScreen (NVS) Nuclear Receptor Binding Assay for bovine Progextron Receptor (PR) (AID 2283343);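 also: actives lower bound radioligand signal below DMSO meaning displacement of the label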
In short: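 Competitive radioligand binding with membranes from bovine uterus, scintillation read-out at 18 h post-dose. Compounds first tested in duplicate at 25 uM, then actives in concentration series; loss-of-signal relative to DMSO.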

[15] = target: chimpanzee Androgen Receptor (AR), AR (gene 747460) (UniProt O97775); test: NVS_NR_cAR: NovaScreen (NVS) Nuclear Receptor Binding Assay for chimpanzee Androgen Receptor (AR) (AID 2283346);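 also: radioligand displacement from AR measured by scintillation counting in a cell-free assay; a loss of bound radioligand signal versus DMSO counts as binding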
In short: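 Cell-free competition binding with insect-cell (Sf9/Sf21) extracted chimpanzee AR; scintillation signal from lysate at 72 h. Screened in duplicate at 25 uM, then concentration-response for actives; fitting relative to DMSO.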

[16] = target: Voltage-gated inwardly rectifying potassium channel KCNH2 (Homo sapiens) (UniProt Q12809); test: NVS_IC_hKhERGCh: NovaScreen (NVS) Ion Channel Assay for human Potassium Channel ERG (KhERGCh) (AID 2283333)
In short: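 Membranes from CHO cells expressing human ERG; displacement of radioligand measured by filtration and scintillation after 0.75 h. Single-concentration duplicate screen at 25 uM, then concentration-response for actives; DMSO baseline.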

[17] = target: human Androgen Receptor (AR), AR (gene 367) (UniProt P10275); test: NVS_NR_hAR: NovaScreen (NVS) Nuclear Receptor Binding Assay for human Androgen Receptor (AR) (AID 2283332)
In short: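 Radioligand competitive binding, scintillation read-out, in cell-free extract from LnCAP, measured 20 h after dosing. Screened first in duplicate at 25 uM, then concentration series for actives; activity fitted against DMSO.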

Measured: AC50

Chain of human Peripheral-type Benzodiazepine Receptor (PBR), TSPO (gene 706) (P30536 whole entry, looked up): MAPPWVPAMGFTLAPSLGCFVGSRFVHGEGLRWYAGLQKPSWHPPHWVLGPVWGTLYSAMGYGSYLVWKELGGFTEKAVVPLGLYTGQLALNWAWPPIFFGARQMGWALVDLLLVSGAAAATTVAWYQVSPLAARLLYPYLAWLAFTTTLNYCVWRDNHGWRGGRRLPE
Chain of Androgen Receptor/SRC-1 Co-activator, AR (gene 367) (P10275 whole entry, looked up, the tested form may be a part): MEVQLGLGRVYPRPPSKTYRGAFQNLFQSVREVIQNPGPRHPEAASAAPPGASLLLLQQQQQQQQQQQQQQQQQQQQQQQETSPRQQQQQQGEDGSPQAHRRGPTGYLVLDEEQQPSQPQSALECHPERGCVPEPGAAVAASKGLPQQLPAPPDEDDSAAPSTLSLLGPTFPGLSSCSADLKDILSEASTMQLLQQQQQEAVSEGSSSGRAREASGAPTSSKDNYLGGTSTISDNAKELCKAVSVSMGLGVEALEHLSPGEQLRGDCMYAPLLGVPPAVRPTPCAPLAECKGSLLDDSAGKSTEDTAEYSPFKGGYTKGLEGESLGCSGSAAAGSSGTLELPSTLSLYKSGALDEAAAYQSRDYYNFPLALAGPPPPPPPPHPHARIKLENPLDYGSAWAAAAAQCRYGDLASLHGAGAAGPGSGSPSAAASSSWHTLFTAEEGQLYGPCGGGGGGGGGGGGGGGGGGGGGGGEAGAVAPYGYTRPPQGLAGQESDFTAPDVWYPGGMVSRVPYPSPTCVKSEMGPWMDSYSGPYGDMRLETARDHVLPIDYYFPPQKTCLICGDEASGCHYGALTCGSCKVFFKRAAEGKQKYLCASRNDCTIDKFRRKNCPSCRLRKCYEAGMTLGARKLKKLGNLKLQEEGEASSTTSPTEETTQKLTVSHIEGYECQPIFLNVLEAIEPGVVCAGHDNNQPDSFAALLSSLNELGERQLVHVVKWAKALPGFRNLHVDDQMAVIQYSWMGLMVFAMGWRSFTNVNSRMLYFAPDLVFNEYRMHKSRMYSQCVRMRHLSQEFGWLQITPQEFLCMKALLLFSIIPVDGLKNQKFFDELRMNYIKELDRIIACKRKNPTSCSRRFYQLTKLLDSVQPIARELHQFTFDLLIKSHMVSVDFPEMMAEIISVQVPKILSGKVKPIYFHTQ
Chain of chimpanzee Androgen Receptor (AR), AR (gene 747460) (O97775 whole entry, looked up): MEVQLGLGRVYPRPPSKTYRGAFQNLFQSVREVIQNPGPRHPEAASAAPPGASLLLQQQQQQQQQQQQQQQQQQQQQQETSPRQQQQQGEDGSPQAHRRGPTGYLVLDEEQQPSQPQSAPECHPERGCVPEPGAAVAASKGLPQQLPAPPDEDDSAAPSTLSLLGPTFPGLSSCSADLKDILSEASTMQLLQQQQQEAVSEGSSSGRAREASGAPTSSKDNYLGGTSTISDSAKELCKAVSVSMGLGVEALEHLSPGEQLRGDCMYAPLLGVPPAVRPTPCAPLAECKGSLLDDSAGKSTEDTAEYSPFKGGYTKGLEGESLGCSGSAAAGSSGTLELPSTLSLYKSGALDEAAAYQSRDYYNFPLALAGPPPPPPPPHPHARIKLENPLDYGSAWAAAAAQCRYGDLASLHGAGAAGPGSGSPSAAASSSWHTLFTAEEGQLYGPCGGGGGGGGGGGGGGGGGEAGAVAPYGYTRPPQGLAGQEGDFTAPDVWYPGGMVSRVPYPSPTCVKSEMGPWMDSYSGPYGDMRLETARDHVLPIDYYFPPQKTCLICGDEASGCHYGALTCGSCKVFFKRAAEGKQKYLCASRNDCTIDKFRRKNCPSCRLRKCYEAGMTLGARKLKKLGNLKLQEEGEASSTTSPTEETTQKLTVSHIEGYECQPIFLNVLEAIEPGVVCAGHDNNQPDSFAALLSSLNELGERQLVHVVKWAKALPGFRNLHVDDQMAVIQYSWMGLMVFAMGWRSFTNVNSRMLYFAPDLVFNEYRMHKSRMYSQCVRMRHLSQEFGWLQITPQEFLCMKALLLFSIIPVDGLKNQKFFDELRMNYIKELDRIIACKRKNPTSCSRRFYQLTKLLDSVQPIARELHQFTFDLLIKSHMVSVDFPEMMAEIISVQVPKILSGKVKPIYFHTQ
Chain of bovine Estrogen Receptor (ER), ESR1 (gene 407238) (P49884 whole entry, looked up): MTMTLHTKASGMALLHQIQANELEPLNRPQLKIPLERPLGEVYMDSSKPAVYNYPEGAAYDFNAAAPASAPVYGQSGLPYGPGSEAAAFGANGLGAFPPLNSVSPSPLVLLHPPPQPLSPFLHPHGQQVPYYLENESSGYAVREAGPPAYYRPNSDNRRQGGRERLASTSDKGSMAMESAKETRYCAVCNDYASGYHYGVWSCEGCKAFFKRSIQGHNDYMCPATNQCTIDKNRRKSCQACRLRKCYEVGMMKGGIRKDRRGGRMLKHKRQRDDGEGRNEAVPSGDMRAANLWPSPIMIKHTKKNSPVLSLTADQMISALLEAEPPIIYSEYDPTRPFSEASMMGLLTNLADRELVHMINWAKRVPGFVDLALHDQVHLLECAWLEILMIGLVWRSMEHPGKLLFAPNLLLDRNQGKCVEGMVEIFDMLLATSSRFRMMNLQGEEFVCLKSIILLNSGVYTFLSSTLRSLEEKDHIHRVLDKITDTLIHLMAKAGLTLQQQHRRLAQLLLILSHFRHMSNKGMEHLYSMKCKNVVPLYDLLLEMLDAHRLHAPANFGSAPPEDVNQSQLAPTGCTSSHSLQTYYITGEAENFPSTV
Chain of rat Peripheral-type Benzodiazepine Receptor (PBR), Tspo (gene 24230) (P16257 whole entry, looked up): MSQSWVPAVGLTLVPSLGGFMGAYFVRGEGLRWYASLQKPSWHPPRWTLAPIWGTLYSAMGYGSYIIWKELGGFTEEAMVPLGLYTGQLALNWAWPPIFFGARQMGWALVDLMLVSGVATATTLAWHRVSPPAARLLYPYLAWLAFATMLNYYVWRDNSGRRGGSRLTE
Chain of Estrogen receptor (Homo sapiens) (P03372 whole entry, looked up, the tested form may be a part): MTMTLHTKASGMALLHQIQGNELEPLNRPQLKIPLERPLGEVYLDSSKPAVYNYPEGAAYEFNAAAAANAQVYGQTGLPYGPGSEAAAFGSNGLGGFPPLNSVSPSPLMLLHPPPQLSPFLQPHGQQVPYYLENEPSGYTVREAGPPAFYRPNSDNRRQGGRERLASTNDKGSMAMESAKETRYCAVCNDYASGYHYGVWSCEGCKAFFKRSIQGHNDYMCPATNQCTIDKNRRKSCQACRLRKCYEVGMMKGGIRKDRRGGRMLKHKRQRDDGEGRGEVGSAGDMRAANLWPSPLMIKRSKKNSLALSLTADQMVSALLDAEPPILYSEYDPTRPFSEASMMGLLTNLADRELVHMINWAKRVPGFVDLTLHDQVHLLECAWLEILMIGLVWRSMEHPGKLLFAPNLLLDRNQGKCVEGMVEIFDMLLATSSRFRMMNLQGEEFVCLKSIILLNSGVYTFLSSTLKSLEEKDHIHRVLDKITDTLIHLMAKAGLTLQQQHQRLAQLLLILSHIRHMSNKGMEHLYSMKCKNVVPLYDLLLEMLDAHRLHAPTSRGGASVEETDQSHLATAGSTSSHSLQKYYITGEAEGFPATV
Chain of human Androgen Receptor (AR), AR (gene 367) (P10275 whole entry, looked up): as the sequence (P10275 whole entry, looked up, the tested form may be a part) above
Chain of Glutamate receptor ionotropic, kainate 1 (Rattus norvegicus) (P22756 whole entry, looked up): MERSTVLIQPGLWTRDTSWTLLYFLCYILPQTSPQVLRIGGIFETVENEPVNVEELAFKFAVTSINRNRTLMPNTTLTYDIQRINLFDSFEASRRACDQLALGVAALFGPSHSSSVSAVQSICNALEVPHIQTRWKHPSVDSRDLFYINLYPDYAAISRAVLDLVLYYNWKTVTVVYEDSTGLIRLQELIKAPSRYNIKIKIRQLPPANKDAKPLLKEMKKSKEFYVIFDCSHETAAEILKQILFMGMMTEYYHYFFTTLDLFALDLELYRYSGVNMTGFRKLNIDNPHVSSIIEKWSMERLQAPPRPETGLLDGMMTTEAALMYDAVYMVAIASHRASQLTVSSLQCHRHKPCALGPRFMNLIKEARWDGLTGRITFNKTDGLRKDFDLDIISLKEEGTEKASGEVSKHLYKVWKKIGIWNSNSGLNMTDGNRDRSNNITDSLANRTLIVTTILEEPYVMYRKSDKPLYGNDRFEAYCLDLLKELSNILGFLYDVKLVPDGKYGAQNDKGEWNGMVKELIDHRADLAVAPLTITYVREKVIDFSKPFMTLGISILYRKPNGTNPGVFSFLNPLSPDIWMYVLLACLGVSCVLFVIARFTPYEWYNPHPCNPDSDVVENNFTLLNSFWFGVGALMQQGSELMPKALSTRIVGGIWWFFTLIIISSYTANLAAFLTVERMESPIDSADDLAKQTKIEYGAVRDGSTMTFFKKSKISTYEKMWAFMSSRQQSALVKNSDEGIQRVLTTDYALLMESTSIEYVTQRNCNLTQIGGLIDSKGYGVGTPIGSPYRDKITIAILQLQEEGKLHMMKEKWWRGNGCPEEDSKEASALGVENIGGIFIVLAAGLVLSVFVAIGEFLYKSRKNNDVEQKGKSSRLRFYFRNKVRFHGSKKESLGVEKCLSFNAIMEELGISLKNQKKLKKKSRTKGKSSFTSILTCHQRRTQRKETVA
Chain of Bile acid receptor (Homo sapiens) (Q96RI1 whole entry, looked up): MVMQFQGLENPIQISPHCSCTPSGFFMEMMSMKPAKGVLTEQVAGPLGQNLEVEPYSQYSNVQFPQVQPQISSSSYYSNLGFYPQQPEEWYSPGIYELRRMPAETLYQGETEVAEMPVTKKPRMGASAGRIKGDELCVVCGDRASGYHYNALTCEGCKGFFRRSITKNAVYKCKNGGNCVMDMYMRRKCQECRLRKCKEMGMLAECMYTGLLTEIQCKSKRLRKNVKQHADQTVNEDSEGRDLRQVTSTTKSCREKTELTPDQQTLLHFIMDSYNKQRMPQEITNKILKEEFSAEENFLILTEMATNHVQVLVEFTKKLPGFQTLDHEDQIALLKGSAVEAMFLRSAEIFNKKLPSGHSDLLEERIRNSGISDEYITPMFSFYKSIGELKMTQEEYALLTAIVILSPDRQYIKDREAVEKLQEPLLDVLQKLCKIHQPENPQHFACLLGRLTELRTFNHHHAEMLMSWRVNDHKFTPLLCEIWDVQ

NC(=O)N1C(=O)C(C(=O)c2cc(Cl)cs2)c2cc(F)c(Cl)cc21 (stereo not given)
active: [1] 0.951 µM | [3] 25 µM | [4] 25 µM
inactive: [2] | [5] | [6] | [7] | [8]

CCCCCCCC(=O)O
inactive: [9] | [10] | [5] | [6]

COC(=O)CCCCC(=O)OC
inactive: [2] | [5] | [6]

NC(=O)N(O)[C@@H]1C=C[C@H](Oc2cccc(Oc3ccc(F)cc3)c2)C1
inactive: [11] | [12] | [5] | [6]
active: [1] 28.5 µM

CC1=C(/C=C/C(C)=C/C=C/C(C)=C/C(=O)O)C(C)(C)CCC1
active: [1] 18.1 µM
inactive: [3] | [4] | [5] | [6]

c1ccc2cc3c(ccc4ccccc43)cc2c1
inactive: [4] | [5] | [13] | [6]
active: [1] 3.45 µM and 5.17 µM and 12.5 µM

C[C@@H]1C[C@H]2[C@@H]3CCC4=CC(=O)C=C[C@]4(C)[C@@]3(F)[C@@H](O)C[C@]2(C)[C@@]1(O)C(=O)COP(=O)(O)O
inactive: [12] | [4] | [5] | [6]
active: [14] 10.5 µM | [15] 0.0307 µM

CCCOc1sc(C(=O)N2CCC(c3cc(CN)ccc3F)CC2)c(C)c1Br
inactive: [3]
active: [16] 7.87 µM | [9] 3.64 µM | [12] 7.46 µM

CCC(C)(C)C1CCC(O)CC1 (stereo not given)
inactive: [5] | [6]
active: [4] 16.4 µM and 12.9 µM | [15] 32.1 µM | [6] 59.3 µM

CC[C@H](c1ccc(O)cc1)[C@@H](CC)c1ccc(O)cc1
inactive: [17] | [15] | [7] | [8]
active: [1] 795 nM [middle of 4 runs] | [17] 0.416 µM | [3] 822 nM and 258 nM | [10] 0.00229 µM | [13] 8.83 µM | [7] 35.6 µM
